Compounds without any hit were thinned out: in the full panel of roughly 83,000, 20% have a hit.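 48-hour exposure, single concentration, 96-well plates; percent growth endpoint where 0 means no net growth. Active: below 10.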 Active and inactive are the calls of the source. Where a SMILES comes first, the peptide text is derived from it. Bridges are numbered along the chain shown (N, C = ends). [ ]: non-standard residue; d: D form. The star is where a group is joined. ξ: configuration not given here. ξNMePhe(4-NMe2) = CNC(Cc1ccc(N(C)C)cc1)C(=O)O; Picolinoyl(3-OH) = O=C(c1ncccc1O)*; ξPip(4-oxo) = O=C1CCNC(C(=O)O)C1; Phg = N[CH](C(=O)O)c1ccccc1; Abu = CC[CH](N)C(=O)O
Assays:
Test in all cases: NCI-60 one-dose screen, 48 h (100 = growth as untreated, 0 = no growth, -100 = all killed)
DU-145 prostate = conditions: 10 µM
K-562 leukemia = conditions: 10 µM
MALME-3M melanoma = conditions: 10 µM
MDA-MB-231 breast = conditions: 10 µM
RXF 393 renal = conditions: 10 µM
SF-268 CNS = conditions: 10 µM
SF-295 CNS = conditions: 10 µM
SF-539 CNS = conditions: 10 µM
UACC-257 melanoma = conditions: 10 µM
HCT-15 colon = conditions: 10 µM
HT29 colon = conditions: 10 µM
SNB-75 CNS = conditions: 10 µM
SNB-19 CNS = conditions: 10 µM
U251 CNS = conditions: 10 µM
PC-3 prostate = conditions: 10 µM
SK-MEL-5 melanoma = conditions: 10 µM
UACC-62 melanoma = conditions: 10 µM unless noted
LOX IMVI melanoma = conditions: 10 µM
SK-MEL-28 melanoma = conditions: 10 µM
M14 melanoma = conditions: 10 µM

Measured: growth

CCOC(=O)C(CCC(C)C)C(=O)OCC
inactive: DU-145 prostate 107% | K-562 leukemia 103% | MALME-3M melanoma 108% | MDA-MB-231 breast 109% | RXF 393 renal 110% | SF-268 CNS 92.5% | SF-295 CNS 102% | SF-539 CNS 107% | UACC-257 melanoma 97.5% | HCT-15 colon 104% | HT29 colon 94.4% | SNB-75 CNS 94.6% | SNB-19 CNS 109% | U251 CNS 101% | PC-3 prostate 107% | SK-MEL-5 melanoma 102% | UACC-62 melanoma 101% | LOX IMVI melanoma 115% | SK-MEL-28 melanoma 107%

O=C(CS)Nc1ccc2ccccc2c1
inactive: DU-145 prostate 113% | K-562 leukemia 96.8% | MALME-3M melanoma 126% | MDA-MB-231 breast 106% | RXF 393 renal 82.8% | SF-268 CNS 85.8% | SF-295 CNS 123% | SF-539 CNS 99.5% | UACC-257 melanoma 133% | M14 melanoma 111% | HCT-15 colon 75.9% | SNB-75 CNS 112% | SNB-19 CNS 101% | U251 CNS 98% | PC-3 prostate 70% | SK-MEL-5 melanoma 91.9% | UACC-62 melanoma 94.1% | LOX IMVI melanoma 86.7% | SK-MEL-28 melanoma 102%

CCC1NC(=O)C(NC(=O)c2ncccc2O)C(C)OC(=O)C(c2ccccc2)NC(=O)C2CC(=O)CCN2C(=O)C(Cc2ccc(N(C)C)cc2)N(C)C(=O)C2CCCN2C1=O (configuration not stated) (tested in a mixture with another compound) ({Picolinoyl(3-OH)}-T[Abu]P[ξNMePhe(4-NMe2)][ξPip(4-oxo)][Phg]; ester 1-C; configuration not given here)
inactive: DU-145 prostate 46.9% | K-562 leukemia 38.3% | MALME-3M melanoma 55.4% | MDA-MB-231 breast 58.6% | RXF 393 renal 27.6% | SF-268 CNS 79.8% | SF-295 CNS 20.7% | SF-539 CNS 64.2% | UACC-257 melanoma 70.6% | HCT-15 colon 79.3% | HT29 colon 43.6% | SNB-75 CNS 45.4% | SNB-19 CNS 78.4% | U251 CNS 64.9% | PC-3 prostate 55.5% | UACC-62 melanoma 50.9% | LOX IMVI melanoma 49.2%
active: SK-MEL-5 melanoma -21.7%

CC(C)C(C#N)(C(C)C)C(C)C
inactive: DU-145 prostate 111% | K-562 leukemia 114% | MALME-3M melanoma 92.9% | MDA-MB-231 breast 104% | RXF 393 renal 115% | SF-268 CNS 98.1% | SF-295 CNS 103% | SF-539 CNS 104% | UACC-257 melanoma 96% | HCT-15 colon 104% | HT29 colon 105% | SNB-75 CNS 98.6% | SNB-19 CNS 108% | U251 CNS 102% | PC-3 prostate 92.7% | SK-MEL-5 melanoma 101% | UACC-62 melanoma 102% | LOX IMVI melanoma 112% | SK-MEL-28 melanoma 109%

COC1=CC(=O)c2nc(Cl)ccc2C1=O
inactive: DU-145 prostate 63% | MALME-3M melanoma 130% | SF-268 CNS 63.6% | SF-295 CNS 115% | SF-539 CNS 88.3% | HCT-15 colon 100% | SNB-75 CNS 48.6% | SNB-19 CNS 113% | PC-3 prostate 21.7% | UACC-62 melanoma 17.4% | SK-MEL-28 melanoma 111%
active: K-562 leukemia 0.0099% | MDA-MB-231 breast -25.5% | RXF 393 renal -53.9% | UACC-257 melanoma -30.9% | M14 melanoma -5.38% | U251 CNS -42.5%

CC(=O)OCCC(C)CCC=C(C)C (configuration not stated)
inactive: DU-145 prostate 107% | K-562 leukemia 98.5% | MALME-3M melanoma 114% | MDA-MB-231 breast 98.1% | RXF 393 renal 116% | SF-268 CNS 97.2% | SF-295 CNS 106% | SF-539 CNS 99.1% | UACC-257 melanoma 106% | HCT-15 colon 92.5% | HT29 colon 105% | SNB-75 CNS 95.9% | SNB-19 CNS 103% | U251 CNS 102% | PC-3 prostate 92.3% | SK-MEL-5 melanoma 101% | UACC-62 melanoma 97.8% | LOX IMVI melanoma 103% | SK-MEL-28 melanoma 113%

OCCN1CCOCC1
inactive: DU-145 prostate 124% | K-562 leukemia 114% | MALME-3M melanoma 114% | MDA-MB-231 breast 113% | RXF 393 renal 119% | SF-268 CNS 117% | SF-295 CNS 110% | SF-539 CNS 111% | UACC-257 melanoma 99.7% | HCT-15 colon 96.3% | HT29 colon 110% | SNB-75 CNS 90.4% | SNB-19 CNS 102% | U251 CNS 108% | PC-3 prostate 109% | SK-MEL-5 melanoma 103% | UACC-62 melanoma 103% | LOX IMVI melanoma 105% | SK-MEL-28 melanoma 105%

O=c1cc(-c2ccccc2)oc2c1ccc1ccccc12
inactive: DU-145 prostate 102% | K-562 leukemia 102% | MALME-3M melanoma 146% | MDA-MB-231 breast 88.4% | RXF 393 renal 90.8% | SF-268 CNS 101% | SF-295 CNS 98% | SF-539 CNS 81.2% | UACC-257 melanoma 97.3% | M14 melanoma 98.9% | HCT-15 colon 97.7% | SNB-75 CNS 71.4% | SNB-19 CNS 75.5% | U251 CNS 83.8% | SK-MEL-5 melanoma 79.6% | UACC-62 melanoma 85.6% | LOX IMVI melanoma 89.3% | SK-MEL-28 melanoma 99.3%

COc1ccc2c(NCCCCCCCCNc3c4ccccc4nc4cc(OC)ccc34)c3ccccc3nc2c1
active: DU-145 prostate -100% | K-562 leukemia -100% | MALME-3M melanoma -98.1% | MDA-MB-231 breast -89.5% | RXF 393 renal -74.3% | SF-268 CNS -99.3% | SF-295 CNS -92.1% | SF-539 CNS -100% | UACC-257 melanoma -88.8% | M14 melanoma -100% | HT29 colon -100% | SNB-75 CNS -100% | SNB-19 CNS -86.7% | U251 CNS -100% | PC-3 prostate -100% | SK-MEL-5 melanoma -100% | UACC-62 melanoma -100% | LOX IMVI melanoma -98.6% | SK-MEL-28 melanoma -100%
